From PubChem BioAssay (EPA / NIEHS)
The source made the active and inactive calls. The calls were made as follows: active = hit-call score of the fitted dose curve at least 0.9, where 1 is the maximum; inactive = score below 0.9.

Read-out: Heat shock 70 kDa protein 1 (HSPA1A), gene 3303
Assay: LTEA_HepaRG_HSPA1A: Life Technologies and Expression Analysis (LTEA) Assay for Heat shock 70 kDa protein 1 (HSPA1A) using HepaRG (AID 2283502)
Settings: mRNA level, 48 h; actives raise or lower the signal
Procedure, shortened: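 Cells were plated and cultured for 48 h, then switched to serum-free induction medium. Chemicals were added at eight half-log concentrations up to 100 uM for 48 h. RNA was then isolated and HSPA1A measured by qRT-PCR with bidirectional curve fitting against DMSO.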

Compound | outcome | AC50
Cc1c(COC(=O)[C@@H]2[C@H](/C=C(\Cl)C(F)(F)F)C2(C)C)cccc1-c1ccccc1 | inactive | –
CC(C)NC(=O)N1CC(=O)N(c2cc(Cl)cc(Cl)c2)C1=O | inactive | –
COC(=O)c1c(C(F)F)nc(C(F)(F)F)c(C2=NCCS2)c1CC(C)C | inactive | –
Clc1nc(Cl)nc(Nc2ccccc2Cl)n1 | inactive | –
COc1cc(OC)nc(NC(=O)NS(=O)(=O)c2ncccc2OCC(F)(F)F)n1 | – | 237 nM (active)
Cc1cc(C)nc(Nc2ccccc2)n1 | inactive | –
O=c1n(Cl)c(=O)n(Cl)c(=O)n1Cl | inactive | –
CSC(=O)c1c(C(F)F)nc(C(F)(F)F)c(C(=O)SC)c1CC(C)C | inactive | –
C=C(C)CN(CC)c1c([N+](=O)[O-])cc(C(F)(F)F)cc1[N+](=O)[O-] | inactive | –
O=C(Nc1ccccc1-c1ccc(Cl)cc1)c1cccnc1Cl | inactive | –
COP(=O)(OC)O/C(C)=C/C(=O)N(C)C | inactive | –
CC(C)Nc1nc(Cl)nc(NC(C)C)n1 | inactive | –
COP(=S)(OC)Oc1ccc([N+](=O)[O-])c(C)c1 | inactive | –
COP(=S)(OC)SCn1nnc2ccccc2c1=O | inactive | –
C=CCOC(=O)C(C)(C)OC(=O)c1cc(-n2c(=O)cc(C(F)(F)F)n(C)c2=O)ccc1Cl | inactive | –
CNC(=O)N(C)c1nnc(C(C)(C)C)s1 | inactive | –
CCSC(=O)N1CCCCCC1 | inactive | –
CC(C)C1(C)N=C(c2ncccc2C(=O)O)NC1=O (stereo not given) | inactive | –
Nc1cnn(-c2ccccc2)c(=O)c1Cl | inactive | –
CC(C)N1C(=O)N(c2ccccc2)CSC1=NC(C)(C)C | inactive | –
